These results are taken from PubChem BioAssay (Tox21).

SMILES strings stand for the structures. Activity calls are given as the source filed them. Entries that show only a call come without a potency. Calls come from the whole dose curve.

Chain of Gonadotropin-releasing hormone receptor (Homo sapiens) (P30968 whole entry, looked up): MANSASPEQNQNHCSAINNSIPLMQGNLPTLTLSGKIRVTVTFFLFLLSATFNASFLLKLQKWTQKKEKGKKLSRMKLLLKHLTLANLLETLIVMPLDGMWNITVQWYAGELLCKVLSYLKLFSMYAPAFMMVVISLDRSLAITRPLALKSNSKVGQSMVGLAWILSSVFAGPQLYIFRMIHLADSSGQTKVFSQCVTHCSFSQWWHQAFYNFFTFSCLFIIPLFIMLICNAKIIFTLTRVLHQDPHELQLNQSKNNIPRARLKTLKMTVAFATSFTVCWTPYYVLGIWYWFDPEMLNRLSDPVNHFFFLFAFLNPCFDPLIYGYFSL

The assay concerns the target Gonadotropin-releasing hormone receptor (Homo sapiens) (UniProt P30968). Description: Human gonadotropin-releasing hormone receptor (GnRHR) small molecule agonists, calcium flux assay in GnRHR-HEK293 cells (AID 1920063). Note: nearly all actives have a fitted effect of over 35% in size. The following applies: calcium flux fluorescence, agonist mode; series mostly up to 57.6 µM. Put shortly:
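Tox21-format agonist screen using human GnRHR-expressing HEK293 cells and a fluorescent calcium dye; kinetic 3-min fluorescence reading after compound addition, 15-point concentration series run in triplicate.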
Background: Calcium flux is commonly read through the fluorescence of an indicator in the cells.
For `O=C1O[C@H]([C@H](O)CO)C(O)=C1O`, the Potency entry is “inactive”. In the case of `COC(=O)c1ccc(O)cc1` it was “inactive”; in that of `S=c1nc[nH]c2nc[nH]c12`, “inactive”.

As to `C[C@]12CCC(=O)C=C1CC[C@@H]1[C@@H]2C(=O)C[C@@]2(C)[C@H]1CC[C@]2(O)C(=O)CO`, the Potency entry is “inactive”. The value for `C/C=C/C(=O)N(CC)c1ccccc1C` was “inactive”; that for `O=c1c(-c2ccc(O)cc2)coc2cc(O)cc(O)c12` was “inactive”; that for `CN(N=O)C(=O)N[C@@H]1[C@@H](O)[C@H](O)[C@@H](CO)O[C@@H]1O` was “inactive”. The value for `CCCCC1C(=O)N(c2ccccc2)N(c2ccccc2)C1=O` was “inactive”; that for `CC12CCC(CC1)C(C)(C)O2` was “inactive”. As to `OC[C@@H](O)[C@@H](O)[C@H](O)[C@H](O)CO`, the Potency entry is “inactive”. The value for `CCCN(CCC)S(=O)(=O)c1ccc(C(=O)O)cc1` was “inactive”; that for `Cc1ncc([N+](=O)[O-])n1CCO` was “inactive”. In the case of `CCCCOC(=O)c1ccc(N)cc1` it was “inactive”; in that of `C#C[C@]1(O)CC[C@H]2[C@@H]3CCC4=CC(=O)CC[C@@H]4[C@H]3CC[C@@]21CC`, “inactive”.

Regarding `c1ccc2c(c1)c1cccc3ccc4cccc2c4c31`, the Potency entry was “inactive”. Regarding `CC1(C)O[C@@H]2C[C@H]3[C@@H]4C[C@H](F)C5=CC(=O)CC[C@]5(C)[C@H]4[C@@H](O)C[C@]3(C)[C@]2(C(=O)CO)O1`, the Potency entry was “inactive”.

With `CC(C)=CCC/C(C)=C/CO`, the Potency entry is “inactive”. The value for `CN1C(C(=O)Nc2ccccn2)=C(O)c2ccccc2S1(=O)=O` was “inactive”; that for `Cc1noc(NS(=O)(=O)c2ccc(N)cc2)c1C` was “inactive”; that for `Cc1cc(=O)n(-c2ccccc2)n1C` was “inactive”.
